Drawing on PubChem BioAssay, this text covers z-score and composite z-score for nine compounds.

Assay [1] is described as follows: HepG2 liver cancer cell viability effects, profiling panel, resazurin fluorescence, 24 h, PK04 Diversity Set (AID 1172). As to conditions: higher = more signal. On the technique in general: Alamar Blue is a resazurin reagent that responds to reducing activity.
A short description of assay [2]: basal S. cerevisiae growth modulation, no modifier, primary screen, OD600, strain BY4716, 24 h, basal condition (AID 1173). To be noted: OD600, 24 h, higher = more signal, called active from +8 up or from −8 down.
Assay [3] can be described thus: MM1S myeloma cell viability, profiling panel, resazurin fluorescence, basal, 24 h, PK04 Diversity Set (AID 1174).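 Note: MM1S multiple myeloma cell line.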 To be noted: higher = more signal, called active from +8 up or from −8 down.
The target of assay [4] is Dihydroorotate dehydrogenase (quinone), mitochondrial (Plasmodium falciparum (isolate 3D7)) (UniProt Q08210). In words: PfDHODH enzyme inhibitors, primary screen, biochemical, C-terminal His tag, absorbance 600 nm (AID 1175).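 Note: recombinant parasite enzyme with a five histidine tag at its C terminus.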 To be noted: DCIP absorbance 600 nm, higher = more signal, called active from +8 up or from −8 down.
Sequence of Dihydroorotate dehydrogenase (quinone), mitochondrial (Plasmodium falciparum (isolate 3D7)) (Q08210 whole entry, looked up): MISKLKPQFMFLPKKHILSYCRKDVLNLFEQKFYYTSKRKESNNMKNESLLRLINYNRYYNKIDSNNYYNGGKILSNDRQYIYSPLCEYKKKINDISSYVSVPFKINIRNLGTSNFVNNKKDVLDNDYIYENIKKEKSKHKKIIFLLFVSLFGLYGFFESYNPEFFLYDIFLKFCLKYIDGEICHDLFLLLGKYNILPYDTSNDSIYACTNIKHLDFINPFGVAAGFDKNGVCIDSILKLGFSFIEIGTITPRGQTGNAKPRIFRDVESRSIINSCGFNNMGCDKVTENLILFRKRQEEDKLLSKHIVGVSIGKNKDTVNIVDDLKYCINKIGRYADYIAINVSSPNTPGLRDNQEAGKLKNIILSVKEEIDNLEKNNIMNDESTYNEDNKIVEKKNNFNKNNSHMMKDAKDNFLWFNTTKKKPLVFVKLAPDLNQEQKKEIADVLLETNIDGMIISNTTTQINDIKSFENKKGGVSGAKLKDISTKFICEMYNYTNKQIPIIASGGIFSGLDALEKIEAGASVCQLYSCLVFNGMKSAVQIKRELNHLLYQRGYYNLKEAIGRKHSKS
Assay [5] in a line: P. aeruginosa biofilm formation inhibitors, primary screen, strain PAO1, LB-PBS medium, absorbance 600 nm (AID 1176). To be noted: P. aeruginosa PAO1 growth/biofilm, A600, 12 h; higher = more signal.
A short description of assay [6]: S. cerevisiae RM11-1a growth modifiers, primary screen, strain RM11-1a, OD600, basal, 24 h (AID 1177).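 Note: cultures grown under basal conditions with no added stressor.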 As to conditions: OD600, 24 h, higher = more signal, called active from +8 up or from −8 down.
Assay [7] in a line: E. coli acrAB mutant growth effects, primary screen, E. coli filamentation inducers, strain DRC39, OD650, 24 h (AID 1178).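 Note: growth measured as culture turbidity by optical density at 650 nm.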 As to conditions: higher = more signal, called active from +8 up or from −8 down.
Assay [8] is described as follows: E. coli acrAB mutant growth effects, primary screen, E. coli filamentation inducers, strain DRC39, OD650, 48 h (AID 1179).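 Note: screen aims at cell division blockers that make cells filament.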 As to conditions: E. coli DRC39 delta-acrAB growth, higher = more signal, called active from +8 up or from −8 down.
Assay [9] can be described thus: RPMI8226 myeloma cell viability, profiling panel, resazurin fluorescence, basal, 24 h, PK04 Diversity Set (AID 1180).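 Note: RPMI8826 multiple myeloma cell line at 5000 cells per well.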 To be noted: higher = more signal.
For assay [10], the target named is E3 ubiquitin-protein ligase XIAP (Homo sapiens) (UniProt P98170). Description: XIAP binders, primary screen, biophysical, small-molecule microarray, fluorescence 635 nm (AID 1181).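 Note: score merges 667 nm emission and signal to noise over triplicate slides.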 As to conditions: small-molecule microarray binding, higher = more signal.
Sequence of E3 ubiquitin-protein ligase XIAP (Homo sapiens) (P98170 whole entry, looked up): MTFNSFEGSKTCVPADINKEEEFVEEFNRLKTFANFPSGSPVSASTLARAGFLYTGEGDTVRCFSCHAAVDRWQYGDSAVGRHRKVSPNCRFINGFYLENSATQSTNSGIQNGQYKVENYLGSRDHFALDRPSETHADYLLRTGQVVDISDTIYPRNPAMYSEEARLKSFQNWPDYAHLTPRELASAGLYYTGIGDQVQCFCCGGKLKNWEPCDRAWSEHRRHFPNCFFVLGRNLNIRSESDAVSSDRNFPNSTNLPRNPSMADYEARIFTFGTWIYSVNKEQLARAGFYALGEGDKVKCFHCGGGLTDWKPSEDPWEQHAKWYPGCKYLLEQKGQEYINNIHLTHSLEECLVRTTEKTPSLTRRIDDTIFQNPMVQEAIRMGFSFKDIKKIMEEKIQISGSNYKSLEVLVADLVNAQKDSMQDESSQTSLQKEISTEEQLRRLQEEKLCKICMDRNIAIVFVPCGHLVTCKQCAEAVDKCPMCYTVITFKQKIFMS
The subject of assay [11] is XIP peptide (Xip251-270) binding. Description: small-molecule binders of XIP peptide, primary screen, biochemical, small-molecule microarray, fluorescence 635/667 nm, 0.1 µg/mL protein (AID 1182). To be noted: fluorescent protein binding, 635 nm, higher = more signal, called active from +8 up or from −8 down.
The next assay concerns XIP peptide (Xip251-270). In words: small-molecule binders of XIP peptide, primary screen, biochemical, small-molecule microarray, fluorescence 635/667 nm, 0.5 µg/mL protein (AID 1183). As to conditions: small-molecule microarray binding, fluorescence 635 nm; higher = more signal.
A short description of assay [12]: Plasmodium falciparum growth inhibition, primary screen, strain 3D7, DAPI fluorescence, 100 nL (AID 1184).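 Note: parasites grown inside human red blood cells in medium with human serum.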 To be noted: P. falciparum 3D7 growth, 3 d, higher = more signal.
Assay [13] deals with Homeobox protein Hox-A13 (Mus musculus) (UniProt Q62424). Description: inhibitors of HoxA13-DNA binding, primary screen, biochemical, fluorescence polarization, labeled oligonucleotide (AID 1185). To be noted: 15 min, higher = more signal, called active from +8 up or from −8 down. (In general: Fluorescence polarisation rises when a labelled molecule tumbles more slowly, as on binding a larger partner.)
Sequence of Homeobox protein Hox-A13 (Mus musculus) (Q62424 whole entry, looked up): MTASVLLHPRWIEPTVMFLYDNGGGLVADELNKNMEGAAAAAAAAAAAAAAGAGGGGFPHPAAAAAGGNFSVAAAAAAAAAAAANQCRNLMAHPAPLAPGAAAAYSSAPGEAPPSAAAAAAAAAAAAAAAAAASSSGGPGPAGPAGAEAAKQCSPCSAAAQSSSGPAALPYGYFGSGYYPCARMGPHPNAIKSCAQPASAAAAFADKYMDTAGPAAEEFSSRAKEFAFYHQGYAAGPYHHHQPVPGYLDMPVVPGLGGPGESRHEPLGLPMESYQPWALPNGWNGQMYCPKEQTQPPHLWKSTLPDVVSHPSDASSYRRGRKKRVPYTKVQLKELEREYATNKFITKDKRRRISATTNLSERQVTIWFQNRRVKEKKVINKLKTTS

The nature of assay [14]: inhibitors of hydroxyurea-induced Chk1 phosphorylation, primary screen, imaging, HeLa, phospho-Chk1 antibody, percent positive cells (AID 1186). To be noted: hydroxyurea-induced phospho-Chk1 immunofluorescence imaging, higher = more signal.
Assay [15] in a line: inhibitors of hydroxyurea-induced Chk1 phosphorylation, primary screen, imaging, HeLa, phospho-Chk1 nuclear intensity (AID 1187). To be noted: hydroxyurea-induced phospho-Chk1 immunofluorescence imaging, higher = more signal.

Each structure is given as a SMILES string. Calls of active or inactive are those of the source. Unless noted, the rule behind the calls is not given here.

Consider `COC(=O)c1c(CC[C@@H](CO)NC(=O)Nc2ncn[nH]2)oc(C(=O)Cc2ccccc2)c1C(=O)OC`, for which the z-score in assay [1] is 0.172; in [2], -0.62 (inactive); in assay [3] it was 0.059 (inactive); in assay [5], 0.55 (inactive); in assay [6], -0.382 (inactive); in assay [7], 0.536 (inactive). Moreover, the z-score was 0.434 (inactive) in assay [8]; 0.36 in assay [9]; 0.654 in assay [12]; -2.98 (inactive) in [13]; 0.498 (inactive) in [14]; -0.15 (inactive) in [15]. Besides, the composite z-score in assay [4] was 0.593 (inactive); in assay [10] it was -0.0952; in [11] it was 0.782 (inactive); in the assay on XIP peptide (Xip251-270), 0.883.

Turning to `CC(c1ccccc1)C(O)C1C=CC2C(=O)N(c3ccccc3)C(=O)C2N1Nc1ccccc1F` (centres undefined), the z-score in [1] was 0.677; in [2], -0.817 (inactive); in assay [3], 0.0907 (inactive); in assay [5], 0.533 (inactive); in assay [6] it was -1.12 (inactive); in assay [7], 0.0976 (inactive). Besides, the z-score in assay [8] is 0.669 (inactive); in [9], 1.21; in [12], -0.436; in [13], -1.51 (inactive); in assay [14] it was -0.123 (inactive); in assay [15], 0.104 (inactive). For the same compound, the composite z-score is 0.549 (inactive) in [4], 0.0859 in assay [10], -0.093 (inactive) in assay [11] and 0.583 with XIP peptide (Xip251-270).

On to `C=CCC(OC(C)=O)[C@@H]1[C@@H](N(Cc2cc3ccccc3o2)C(=O)c2cccc3ccccc23)c2cc(OCCCO)ccc2N1C(=O)Cc1ccc2ccccc2c1` (some centres undefined), for which the z-score in assay [1] was -0.902; in assay [2], 0.272 (inactive); in assay [3], -0.411 (inactive); in assay [5] it was -0.735 (inactive); in [6] it was 0.481 (inactive); in assay [7], -0.741 (inactive). Besides, the z-score in assay [8] is -0.973 (inactive); in [9], -0.276; in assay [12], -1.73; in [13], -1.02 (inactive); in assay [14], -0.394 (inactive); in assay [15] it was 0.15 (inactive). Further, the composite z-score was 0.449 (inactive) in assay [4], -0.0703 in assay [10], -0.0088 (inactive) in [11] and -0.102 in the assay with XIP peptide (Xip251-270).

As for `COC(=O)[C@@]1(Cc2ccc(F)cc2)[C@H]2c3cc(C(=O)N4CCCC4)n(CCc4ccc(OC)c(Br)c4)c3C[C@H]2CN1C(=O)c1ccccc1`, the z-score is -1.25 in assay [1]; 0.836 (inactive) in assay [2]; -2.83 (inactive) in assay [3]; 1.07 (inactive) in assay [5]; 0.264 (inactive) in assay [6]; -0.588 (inactive) in [7]. The z-score is 0.123 (inactive) in [8]; -4.16 in [9]; -1.58 in assay [12]; -2.27 (inactive) in assay [13]; -1.03 (inactive) in [14]; -0.872 (inactive) in assay [15]. In addition, the composite z-score is -0.163 (inactive) in assay [4], 0.183 in [10], -0.0505 (inactive) in assay [11] and 0.557 in the assay with XIP peptide (Xip251-270).

For the compound `CC1(C)C(=O)C(c2ccccc2)=C2CN3C(=O)N(CCc4ccccc4)C(=O)C3(Cc3ccccc3)C=C21` (centres undefined), the z-score in [1] is -0.752; in assay [2] it was 1.4 (inactive); in assay [3], -1.22 (inactive); in assay [5], 0.784 (inactive); in assay [6], 2.07 (inactive); in [7], 0.0474 (inactive). The z-score in assay [8] was 0.222 (inactive); in assay [9], -0.562; in [12], -1.34; in assay [13], -0.335 (inactive); in assay [14], -0.0628 (inactive); in assay [15], 0.121 (inactive). The composite z-score was 0.362 (inactive) in assay [4], 0.237 in assay [10], 1.7 (inactive) in assay [11] and -0.119 in the assay with XIP peptide (Xip251-270).

`CC(C)(C)OC(=O)CC[C@@]1(C(=O)NCC(O)CO)N=C(c2ccc(OCCCO)cc2)O[C@@H]1c1ccccc1` (some centres undefined): the z-score in assay [1] was 0.38; in [2] it was -0.205 (inactive); in assay [3], -0.542 (inactive); in [5], 0.671 (inactive); in [6] it was 0.0191 (inactive); in assay [7], -0.529 (inactive). Besides, the z-score was 0.108 (inactive) in [8]; -0.397 in [9]; 0.649 in [12]; -4.48 (inactive) in assay [13]; 0.184 (inactive) in assay [14]; -0.14 (inactive) in assay [15]. Moreover, the composite z-score was -0.73 (inactive) in assay [4], 0.0785 in [10], 0.826 (inactive) in assay [11] and 0.942 in the assay with XIP peptide (Xip251-270).

For the compound `CC(C)C(O)C1C=CC2C(=O)N(C)C(=O)C2N1N1CCCCC1` (centres undefined), the z-score in [1] was -0.401; in assay [2], 0.717 (inactive); in [3] it was -0.82 (inactive); in assay [5] it was 0.916 (inactive); in assay [6], 0.0471 (inactive); in [7] it was -0.754 (inactive). Besides, the z-score in assay [8] is -0.837 (inactive); in assay [9], -0.323; in [12] it was 0.998; in assay [13], -4.51 (inactive); in [14] it was 0.604 (inactive); in [15], 0.171 (inactive). Also, the composite z-score in assay [4] was -0.0607 (inactive); in assay [10] it was -0.0448; in [11], -0.335 (inactive); in the assay with XIP peptide (Xip251-270) it was 0.855.

Regarding `COCCOC(=O)N1C(=O)[C@@]2(c3cc(C#CC4=CCCCC4)ccc31)[C@H](c1ccc(OCCO)cc1)N1[C@H](c3ccccc3)[C@H](c3ccccc3)OC(=O)[C@H]1[C@@H]2C(=O)Nc1nc2ccccc2s1`, the z-score in assay [1] was 1.16; in assay [2], 1.65 (inactive); in assay [3] it was -0.396 (inactive); in [5], 3.34 (inactive); in [6], 2.68 (inactive); in assay [7], -0.169 (inactive). The z-score in [8] was 0.422 (inactive); in assay [9] it was 0.584; in assay [12], -1.29; in assay [13], 3.94 (inactive); in [14] it was -0.446 (inactive); in [15], -1.1 (inactive). Besides, the composite z-score in assay [4] is 0.123 (inactive); in assay [10], 0.061; in [11] it was -0.166 (inactive); in the assay on XIP peptide (Xip251-270) it was 0.622.

For the compound `COCCCNC(=O)[C@@]1(Sc2ccc(C)cc2)CC(=O)N(Cc2ccccc2)[C@@H]1c1ccc(CO)cc1`, the z-score in assay [1] is 0.802; in assay [2], 0.0695 (inactive); in assay [3] it was 0.495 (inactive); in assay [5], 0.366 (inactive); in assay [6] it was -0.194 (inactive); in [7], 0.234 (inactive). Besides, the z-score in assay [8] is 0.127 (inactive); in assay [9], 1.01; in assay [12], -0.471; in [13] it was -2.81 (inactive); in [14] it was -0.24 (inactive); in assay [15], -0.283 (inactive). Further, the composite z-score was -0.0163 (inactive) in assay [4], -0.0492 in assay [10], -0.496 (inactive) in assay [11] and 0.841 in the assay on XIP peptide (Xip251-270).
